Measured values reported in PubChem BioAssay (NCATS).
A number with no mark means an inactive call. Records with an inconclusive call do not appear. The source made the active and inactive calls. Unless noted, calls follow the shape of the dose curve; as a rule, active = well fitted curve in the direction sought with a large enough effect; inconclusive = small, poorly fitted or top-dose-only effect, or another doubt; inactive = no such curve, though single readings can be large; an effect the other way counts as inactive or inconclusive.

Each compound was assayed against ATP-dependent 6-phosphofructokinase (Trypanosoma brucei brucei) (UniProt O15648) (assay: qHTS Assay to Find Inhibitors of T. brucei phosphofructokinase: hit validation (AID 492961;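 also: luminescence reports ADP formed as PFK phosphorylates fructose-6-phosphate with ATP; % is scaled to controls: 0 for no effect and ±100 for the full control effect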)). Settings: T. brucei PFK, ADP-Glo luminescence; series mostly up to 51.4 µM; activity change, negative = inhibition: at the top concentration.
Sequence of ATP-dependent 6-phosphofructokinase (Trypanosoma brucei brucei) (O15648 whole entry, looked up): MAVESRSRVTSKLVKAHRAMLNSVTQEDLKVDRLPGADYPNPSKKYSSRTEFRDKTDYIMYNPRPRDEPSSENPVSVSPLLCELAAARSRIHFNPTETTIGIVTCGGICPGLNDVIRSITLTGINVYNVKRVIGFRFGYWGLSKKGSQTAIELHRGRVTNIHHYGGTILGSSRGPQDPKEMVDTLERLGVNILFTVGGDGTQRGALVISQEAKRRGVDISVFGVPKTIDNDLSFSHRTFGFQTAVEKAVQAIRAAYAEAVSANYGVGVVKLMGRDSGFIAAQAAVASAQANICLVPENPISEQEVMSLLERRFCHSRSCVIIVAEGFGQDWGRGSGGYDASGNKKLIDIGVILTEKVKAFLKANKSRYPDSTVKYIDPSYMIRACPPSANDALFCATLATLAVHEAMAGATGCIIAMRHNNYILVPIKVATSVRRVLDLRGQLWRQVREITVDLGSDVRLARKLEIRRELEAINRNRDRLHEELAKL
Summary of the method: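 PFK 1.25 nM, F6P 0.5 mM, ATP 0.1 mM, MgCl2 5 mM, 0.1 M TEA pH 8.0, Tween20 0.01%, BSA 0.1%; 45 min RT. ADP-Glo two-step detection, luminescence. qHTS titration; curve fitting with curve-class categorization.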

Row | Structure (SMILES) | activity change, negative = inhibition [%]
1 | CCCCC/C=C\C/C=C\CCCCCCCC(=O)O | 2.73
2 | O=C(O)CCC(=O)C(=O)O | -23.3
3 | CCOC(C)=O | 2.11
4 | O=CCCCC=O | -5.49
5 | CC(C)=O | 0

What follows are compounds tested against Ubiquitin carboxyl-terminal hydrolase 1 (Homo sapiens) (UniProt O94782) (assay: Inhibitors of USP1/UAF1: Pilot qHTS (AID 504865; also: nearly all actives have a fitted effect of over 35% in size; also: potency is read from the fitted curve at half-maximal effect;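 as to activity change, negative = inhibition: rhodamine fluorescence freed from ubiquitin-rhodamine substrate followed over time; top concentration of the series differs between compounds; % is scaled to controls: 0 for no effect and ±100 for the full control effect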)). Settings: purified USP1/UAF1, Ub-rhodamine cleavage fluorescence; series mostly up to 114 µM; activity change, negative = inhibition: at the top concentration.
Sequence of Ubiquitin carboxyl-terminal hydrolase 1 (Homo sapiens) (O94782 whole entry, looked up): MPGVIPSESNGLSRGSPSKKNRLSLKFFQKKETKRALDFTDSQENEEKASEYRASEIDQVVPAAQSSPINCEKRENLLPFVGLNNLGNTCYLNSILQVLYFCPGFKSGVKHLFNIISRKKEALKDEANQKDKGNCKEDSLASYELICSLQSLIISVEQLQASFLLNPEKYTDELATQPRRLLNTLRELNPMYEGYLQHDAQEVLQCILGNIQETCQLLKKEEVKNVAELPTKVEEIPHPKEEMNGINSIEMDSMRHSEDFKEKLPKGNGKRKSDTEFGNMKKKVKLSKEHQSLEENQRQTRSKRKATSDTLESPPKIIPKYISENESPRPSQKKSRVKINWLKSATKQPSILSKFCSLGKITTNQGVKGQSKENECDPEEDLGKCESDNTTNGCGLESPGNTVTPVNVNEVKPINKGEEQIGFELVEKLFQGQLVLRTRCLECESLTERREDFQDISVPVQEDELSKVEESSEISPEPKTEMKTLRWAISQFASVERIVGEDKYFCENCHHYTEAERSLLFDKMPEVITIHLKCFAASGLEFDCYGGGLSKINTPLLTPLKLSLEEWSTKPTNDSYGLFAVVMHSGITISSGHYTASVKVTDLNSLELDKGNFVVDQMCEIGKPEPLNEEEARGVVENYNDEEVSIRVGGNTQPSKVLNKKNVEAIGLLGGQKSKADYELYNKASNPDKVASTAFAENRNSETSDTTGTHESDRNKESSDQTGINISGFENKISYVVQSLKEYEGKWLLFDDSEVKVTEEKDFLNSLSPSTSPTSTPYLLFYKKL
Summary of the method: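 Kinetic fluorescence assay: 1nM USP1/UAF1, 15 min compound preincubation, then 150nM Ub-Rho; 480/540 nm.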

Row | Structure (SMILES) | activity change, negative = inhibition | Potency
6 | OCc1ccccc1O[C@@H]1O[C@H](CO)[C@@H](O)[C@H](O)[C@H]1O | -3.98% | –
7 | CCCCCCOc1ccc(C(=N)N(CCCC)CCCC)c2ccccc12 | – | 39.8 µM (active)
8 | NC1C2CN(c3nc4c(cc3F)c(=O)c(C(=O)O)cn4-c3ccc(F)cc3F)CC12 (centres undefined) | -5.22% | –
9 | O=C(O)CCC(=O)C(=O)O | -2.49% | –
10 | CCOC(C)=O | -6.58% | –
11 | O=S(=O)(O)c1ccc2c(N=Nc3ccc(S(=O)(=O)O)c4ccccc34)c(O)c(S(=O)(=O)O)cc2c1 | – | 17.8 µM (active)
12 | CCCCC(CC)COC(=O)CC(C(=O)OCC(CC)CCCC)S(=O)(=O)O (centres undefined) | – | 50.1 µM (active)
13 | O=C(O)CC/C=C\CC[C@H]1[C@@H](N2CCCCC2)[C@@H](O)C[C@@H]1OCc1ccc(-c2ccccc2)cc1 | -7.69% | –
14 | CC1(C)S[C@@H]2[C@H](NC(=O)Cc3ccccc3)C(=O)N2[C@H]1C(=O)O | 2.16% [at 54.9 µM] | –
15 | COc1ccc2c3c1O[C@H]1C[C@@H](O)C=C[C@@]31CCN(C)C2 | 2.31% | –
16 | Cc1cc(/C=C/c2ccc3cc(N(C)C)ccc3[n+]2C)c(C)n1-c1ccccc1 | – | 44.7 µM (active)
17 | Nc1c(Br)cc(Br)cc1CNC1CCC(O)CC1 (centres undefined) | – | inactive
18 | CCCCCCC(O)C/C=C/CCCCCCCC(=O)O (centres undefined) | -6.35% | –
19 | Nc1ncnc2c1ncn2[C@@H]1O[C@H](COP(=O)(O)OP(=O)(O)OP(=O)(O)O)[C@@H](O)[C@H]1O | 3.11% | –
20 | O=C1C(=O)c2ncccc2-c2cccnc21 | – | 50.1 µM (active)
21 | CCCC(=O)Nc1ncnc2c1ncn2C1OC2COP(=O)(O)OC2C1OC(=O)CCC (centres undefined) | -0.134% | –
22 | Cc1c(C)c2c(c(C)c1O)CC[C@@](C)(CCC[C@@H](C)CCC[C@@H](C)CCCC(C)C)O2 | -0.831% | –
23 | CCCC(=O)Nc1ncnc2c1ncn2[C@@H]1O[C@@H]2COP(=O)(O)O[C@H]2[C@H]1OC(=O)CCC | -6.16% | –
24 | COC(=O)CCC(=O)CN | -2.44% | –
25 | CCCCCCCCCCCCCC[n+]1ccc(C)cc1 | – | 56.2 µM (active)
26 | CCOc1ccc2c(c1)C(C)=CC(C)(C)N2 | -8.83% [at 11.4 µM] | –
27 | IC(I)I | -3.81% | –
28 | NC(=O)c1ncn(C2OC(CO)C(O)C2O)n1 (centres undefined) | 2.23% | –

Each compound was assayed against DNA dC->dU-editing enzyme APOBEC-3G (Homo sapiens) (UniProt Q9HC16) (assay: qHTS for inhibitors of Vif-A3G interactions: Validation (AID 588379; also: 0% is about no effect)). Settings: Vif-A3G protein interaction assay; series mostly up to 46.1 µM; activity change, negative = inhibition: at the top concentration.
Sequence of DNA dC->dU-editing enzyme APOBEC-3G (Homo sapiens) (Q9HC16 whole entry, looked up): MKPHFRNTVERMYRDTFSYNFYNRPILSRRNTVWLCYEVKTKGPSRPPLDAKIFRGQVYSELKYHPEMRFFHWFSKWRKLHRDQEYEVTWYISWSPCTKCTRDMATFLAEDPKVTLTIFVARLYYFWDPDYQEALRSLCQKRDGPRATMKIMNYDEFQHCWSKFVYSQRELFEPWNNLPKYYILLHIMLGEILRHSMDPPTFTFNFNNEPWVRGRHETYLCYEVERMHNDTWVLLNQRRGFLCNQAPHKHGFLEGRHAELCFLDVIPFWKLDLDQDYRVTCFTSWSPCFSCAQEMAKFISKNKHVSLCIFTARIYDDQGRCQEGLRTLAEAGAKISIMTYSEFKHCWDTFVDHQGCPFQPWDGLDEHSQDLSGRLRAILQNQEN
Summary of the method: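 HeLa cells stably expressing Vif and A3G-eYFP, 700 cells/well, incubated overnight at 37 deg C, then exposed to compound overnight at 37 deg C. Inhibition of Vif-mediated degradation read as increased yellow fluorescence (Ex 488/Em 500-530) by laser-scanning cytometry.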

Row | Structure (SMILES) | activity change, negative = inhibition [%] | outcome
29 | OCc1ccccc1O[C@@H]1O[C@H](CO)[C@@H](O)[C@H](O)[C@H]1O | 0.547 | –
30 | COC(=O)[C@H]1[C@H]2CC3c4[nH]c5ccccc5c4CCN3C[C@@H]2CC[C@@H]1O (some centres undefined) | -2.71 | –
31 | O=C(O)CC/C=C\CC[C@H]1[C@@H](N2CCCCC2)[C@@H](O)C[C@@H]1OCc1ccc(-c2ccccc2)cc1 | -2.53 | –
32 | CC1=C(/C=C/C(C)=C/C=C/C(C)=C/CO)C(C)(C)CCC1 | -0.71 | –
33 | COC(=O)C1=C(C)NC(C)=C(C(=O)OCCCN2CCC(c3ccccc3)(c3ccccc3)CC2)[C@H]1c1cccc([N+](=O)[O-])c1 | – | inactive
34 | CCCC(=O)Nc1ncnc2c1ncn2[C@@H]1O[C@@H]2COP(=O)(O)O[C@H]2[C@H]1OC(=O)CCC | -2.89 | –
35 | O=c1ccn([C@@H]2O[C@H](CO)[C@@H](O)[C@H]2O)c(=O)[nH]1 | 0.914 | –
36 | CC(Cc1ccc(O)c(O)c1)C(C)Cc1ccc(O)c(O)c1 (centres undefined) | -5.76 | –

What follows are compounds tested against Estrogen receptor (Homo sapiens) (UniProt P03372) (assay: qHTS assay for small molecule antagonists of estrogen receptor alpha signaling (AID 588513; active = well fitted curve in the direction sought with a large enough effect in the signal ratio, with a control signal flat, not every such curve was filed as active; the % refers to the signal ratio; also: % is scaled to controls: 0 for no effect and ±100 for the full control effect)). Settings: ER-alpha-UAS-bla HEK293, beta-lactamase ratio, antagonist mode; series mostly up to 76.9 µM; activity, negative = inhibition: at the top concentration.
Sequence of Estrogen receptor (Homo sapiens) (P03372 whole entry, looked up): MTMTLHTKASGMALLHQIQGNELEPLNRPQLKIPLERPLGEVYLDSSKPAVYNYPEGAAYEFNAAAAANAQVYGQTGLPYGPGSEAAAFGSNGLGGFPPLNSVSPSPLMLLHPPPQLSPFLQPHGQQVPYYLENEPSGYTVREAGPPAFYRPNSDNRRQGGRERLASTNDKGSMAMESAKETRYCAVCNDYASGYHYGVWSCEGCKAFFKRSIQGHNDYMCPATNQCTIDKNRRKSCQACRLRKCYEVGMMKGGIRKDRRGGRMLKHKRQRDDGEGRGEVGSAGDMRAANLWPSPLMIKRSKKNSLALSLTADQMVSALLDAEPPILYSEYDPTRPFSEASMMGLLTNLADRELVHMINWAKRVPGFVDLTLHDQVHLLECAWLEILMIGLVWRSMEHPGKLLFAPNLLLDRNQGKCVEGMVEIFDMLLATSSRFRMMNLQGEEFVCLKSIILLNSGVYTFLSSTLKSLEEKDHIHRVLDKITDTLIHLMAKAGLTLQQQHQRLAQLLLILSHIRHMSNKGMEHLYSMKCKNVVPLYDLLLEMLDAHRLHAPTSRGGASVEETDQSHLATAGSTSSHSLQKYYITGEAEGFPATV
Summary of the method: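 Cells were plated at 5000/well and incubated 4 h at 37 C. Compounds were added as 1:2 dilution series, duplicates. 17-beta-estradiol (0.5nM final) was added for 18 h before CCF4 detection.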

Row | Structure (SMILES) | activity, negative = inhibition [%]
37 | CCCCC/C=C\C/C=C\CCCCCCCC(=O)O | -11.6
38 | O=C(O)CCC(=O)C(=O)O | 19
39 | CCOC(C)=O | 5.98
40 | O=CCCCC=O | 30.1
41 | CC1=C2[C@@H]([C@H](C)CC[C@H]2/C=C(\C)C(=O)O)[C@H](O)C1 | -0.793
42 | CC1=C(/C=C/C(C)=C/C=C/C(C)=C/CO)C(C)(C)CCC1 | -1.86
43 | CC(C)=O | 12.8
44 | CCOc1ccc2c(c1)C(C)=CC(C)(C)N2 | 12
